Test results published in PubChem BioAssay.
Results filed as inconclusive are left out. Active and inactive are the calls of the source.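 The calls were made as follows, unless noted: active = percent response above 42, roughly 3 SD of non-fluorescent test compounds; inactive = the rest.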

How the values were obtained:
[1] = rapamycin-like changes in RPL19A-GFP expression – cell-based, S. cerevisiae, multiplex flow cytometry, primary screen (AID 1862; in the data active = percent of DMSO control GFP below about 86%;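 also: lower values mimic rapamycin by blocking the RPL19A rise seen in DMSO cells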); conditions: S. cerevisiae RPL19A-GFP strain, flow cytometry fluorescence, 3 h; at 10 µM; stronger effect = lower value
[2] = TOR pathway GLN3 branch reporter MEP2-GFP changes – S. cerevisiae, multiplex flow cytometry, primary screen (AID 1867;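 active = GFP response, as percent of the DMSO control, above the screen-wide mean plus 3 SD, about 139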;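 also: median GFP channel fluorescence of barcode-gated MEP2-GFP cells measured by flow cytometry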); conditions: S. cerevisiae MEP2-GFP strain, 3 h, at 10 µM, stronger effect = higher value, 100% means same as DMSO wells
[3] = TOR pathway RTG branch CIT2 reporter changes – S. cerevisiae, GFP fusion, multiplex flow cytometry, primary screen (AID 1870;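 active = percent response above a set limit, the screen-wide mean plus 3 SD, cut at about 130% in these data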;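 also: barcoded CIT2-GFP strain pooled with four other GFP strains with rapamycin as positive control; median GFP fluorescence per well over plate mean of DMSO wells so 100% = DMSO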); conditions: S. cerevisiae CIT2-GFP expression, 3 h, at 10 µM, stronger effect = higher value
[4] = TOR pathway LAP4-GFP level changes – S. cerevisiae, multiplex flow cytometry, primary screen (AID 1873;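 active = GFP signal, as percent of the solvent control, above the screen mean plus 3 SD, about 149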); conditions: S. cerevisiae LAP4-GFP expression, 3 h, at 10 µM, stronger effect = higher value
[5] = yeast AGP1-GFP level changes, GLN3 branch – cell-based, multiplex flow cytometry, S. cerevisiae, primary screen (AID 1887;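 active = GFP signal above the screen-wide mean plus 3 SD, that is over about 124.5% of the solvent control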;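 also: AGP1-GFP fusion strain of S. cerevisiae within a five-strain barcoded multiplex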); conditions: 3 h, at 10 µM, stronger effect = higher value
[6] = reduced mouse 2C T cell binding to pMHC/ICAM-1 vesicles – MLPCN validation set, flow cytometry, LFA-1/ICAM-1 modulator project, pilot screen (AID 2523;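 active = response below a set limit, under 55% cells CD8-positive and vesicle-bound, and CD8 cells' 90th-percentile brightness under 279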;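 as to vesicle binding response: mean PE anti-B7-1 fluorescence of CD8+ cells relative to row control; 100% = QL9-loaded vesicles with DMSO vehicle in the same plate row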); conditions: 2C mouse CD8+ T cells, at 7 µM, stronger effect = lower value; double positive events: measured here: CD8+/vesicle+ event percentage
[7] = molecular target: Integrin beta-1 (Homo sapiens) + Integrin alpha-4 (Homo sapiens) (UniProt P13612+P05556); experiment: alpha4beta1 integrin LIBS antibody binding reduction – U937 cells, HUTS-21 mAb, flow cytometry, validation set, VLA-4 allosteric modulator project, pilot screen (AID 2674;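 active = inhibition above 50%, about 3 SD of the validation set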;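 also: antibody binding induced by the VLA-4 ligand LDV present at three times its Kd; 0% = LDV ligand with antibody and no compound and 100% = antibody without LDV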); conditions: HUTS-21 LIBS mAb binding, at 6.7 µM, stronger effect = higher value, binding induced by LDV ligand
[8] = calorie-restriction mimetic ROS inhibitors, yeast – validation compound set, pilot screen (AID 2706;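 active = superoxide response below 65% of plate, a cut near 3 SD across the whole screen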;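 also: yeast exposed to compound for one week at 30 degrees C before staining; 100% = mean of all compound wells on the same plate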); conditions: S. cerevisiae aging, superoxide DHE fluorescence; at 10 µM; stronger effect = lower value
[9] = molecular target: Beta-adrenergic receptor kinase 1 (Homo sapiens) (UniProt P25098); experiment: GRK2 binders displacing RNA aptamer, biochemical, validation, human GRK2, bead flow cytometry (AID 488806;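 active = aptamer binding inhibition above 30%, about 3 SD of noise from non-fluorescent compounds; inactive = inhibition at or below 30%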); conditions: bead-bound GRK2, FAM-aptamer displacement, at 10 µM, stronger effect = higher value
[10] = molecular target: Beta-2 adrenergic receptor (Homo sapiens) (UniProt P07550); experiment: agonist-induced loss of surface beta2AR – cell-based, FAP fluorogen, flow cytometry, validation set, pilot screen (AID 504459); conditions: Am2.2-beta2AR cells, at 10 µM, stronger effect = higher value;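 also: agonist-driven loss of surface beta2AR via internalization measured by FAP dye flow cytometry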
[11] = molecular target: AP-2 complex subunit beta (Homo sapiens) (UniProt P63010); experiment: beta-arrestin/AP2 interaction blockers – biochemical, validation set, GST-AP2 beads, flow cytometry, pilot screen (AID 504541;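 active = inhibition above 54%, about 3 SD of non-fluorescent compounds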;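 also: AP2 carries R879A mutation and is captured from E. coli lysate; bead-bound FITC arrestin peptide fluorescence measuring arrestin peptide binding to AP2; 0% = DMSO wells and 100% = excess unlabeled arrestin peptide control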); conditions: FITC arrestin peptide, at 10 µM, stronger effect = higher value, AP2 beta2 appendage fragment, R879A mutant
[12] = cytosolic pH regulators acting via V-ATPase – S. cerevisiae, pHLuorin, HTS validation (AID 504600; in the data active = response above about 15%;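 also: plate controls were DMSO for no effect and reference compound for full effect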); conditions: V-ATPase proton transport, at 10 µM, stronger effect = higher value
[13] = test system: anti-desmoglein-3 scFv antibody binding to human DSG3; experiment: blockers of pathogenic pemphigus antibody–desmoglein-3 binding – biochemical, validation compound set, bead-based, flow cytometry, pilot screen (AID 588368;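 active = binding below the plate cutoff, the plate median minus 3 SD, with a reading above zero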;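 also: signal is the median channel fluorescence of bead-bound GFP antibody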); conditions: Protein G beads, DSG3-Fc, scFv-GFP binding, at 10 µM, stronger effect = lower value
[14] = Nile Red efflux blockade in pump-expressing yeast – validation compound set, multiplex, phenotypic, pilot screen (AID 588506;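 active = efflux inhibition above 0.42, the validation set average plus 4 SD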;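 also: Nile Red retained in cells so higher fluorescence means more efflux inhibition; 0 = negative control wells and 1 = enniatin B 25 µM full block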); conditions: S. cerevisiae pump-expressing triplex, Nile Red efflux flow cytometry; at 10 µM; stronger effect = higher value; the pumps come from Candida albicans
[15] = molecular target: ATP-binding cassette sub-family B member 6 (Homo sapiens) (UniProt Q9NP58); experiment: blockers of ABCB6-driven porphyrin uptake – K562-ABCB6 cells, flow cytometry, validation set, pilot screen (AID 588550;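 active = inhibition above the screen-wide mean plus 3 SD, about 51%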;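 also: 0% = DMSO wells and 100% = benzethonium chloride 70 µM positive control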); conditions: K562-ABCB6 porphyrin accumulation, 1 h, at 10 µM, stronger effect = higher value
[16] = AML differentiation inducers, ER-HoxA9 marrow cells – cell-based, GFP/MAC1 double positive, flow cytometry, validation set, primary screen (AID 588685;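 active = differentiation response of at least 50%, scaled between solvent and reference control, from cells with both markers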;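 also: compound exposure lasts four days before antibody staining and flow analysis; 0% = DMSO wells and 100% = 5 µM fulvestrant positive control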); conditions: stronger effect = higher value, normalized: vehicle 0, fulvestrant 100

Beta-2 adrenergic receptor (Homo sapiens), sequence (P07550 whole entry, looked up): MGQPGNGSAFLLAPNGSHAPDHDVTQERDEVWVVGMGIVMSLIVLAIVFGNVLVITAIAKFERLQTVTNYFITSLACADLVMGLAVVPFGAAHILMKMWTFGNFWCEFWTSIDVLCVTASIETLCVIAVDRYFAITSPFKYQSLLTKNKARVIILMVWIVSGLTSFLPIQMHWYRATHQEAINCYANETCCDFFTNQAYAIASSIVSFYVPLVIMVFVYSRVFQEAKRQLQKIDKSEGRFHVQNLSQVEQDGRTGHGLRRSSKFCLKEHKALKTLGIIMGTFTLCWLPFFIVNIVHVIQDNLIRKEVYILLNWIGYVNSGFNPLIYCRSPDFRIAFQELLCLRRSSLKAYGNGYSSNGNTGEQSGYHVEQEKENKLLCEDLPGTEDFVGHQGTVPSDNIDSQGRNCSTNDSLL
Beta-adrenergic receptor kinase 1 (Homo sapiens), sequence (P25098 whole entry, looked up): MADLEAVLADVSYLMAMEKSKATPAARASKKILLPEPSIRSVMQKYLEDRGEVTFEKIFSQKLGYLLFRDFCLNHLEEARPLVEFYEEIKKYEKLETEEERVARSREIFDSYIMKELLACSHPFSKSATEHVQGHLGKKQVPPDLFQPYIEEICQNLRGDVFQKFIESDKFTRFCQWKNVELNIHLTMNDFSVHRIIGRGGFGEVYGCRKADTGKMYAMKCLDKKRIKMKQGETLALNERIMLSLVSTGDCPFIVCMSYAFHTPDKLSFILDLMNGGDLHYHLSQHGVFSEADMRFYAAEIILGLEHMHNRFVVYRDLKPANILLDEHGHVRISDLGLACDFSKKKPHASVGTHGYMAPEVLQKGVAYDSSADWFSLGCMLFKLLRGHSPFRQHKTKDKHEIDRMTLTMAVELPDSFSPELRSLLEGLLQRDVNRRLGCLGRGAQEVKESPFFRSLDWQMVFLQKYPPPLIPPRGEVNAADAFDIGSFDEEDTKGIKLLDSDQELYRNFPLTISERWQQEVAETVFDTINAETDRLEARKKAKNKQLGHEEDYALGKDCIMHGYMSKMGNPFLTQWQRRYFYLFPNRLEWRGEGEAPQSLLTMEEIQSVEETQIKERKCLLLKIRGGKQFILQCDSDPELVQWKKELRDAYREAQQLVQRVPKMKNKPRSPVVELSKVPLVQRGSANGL
AP-2 complex subunit beta (Homo sapiens), sequence (P63010 whole entry, looked up, the tested form may be a part, one chain of several): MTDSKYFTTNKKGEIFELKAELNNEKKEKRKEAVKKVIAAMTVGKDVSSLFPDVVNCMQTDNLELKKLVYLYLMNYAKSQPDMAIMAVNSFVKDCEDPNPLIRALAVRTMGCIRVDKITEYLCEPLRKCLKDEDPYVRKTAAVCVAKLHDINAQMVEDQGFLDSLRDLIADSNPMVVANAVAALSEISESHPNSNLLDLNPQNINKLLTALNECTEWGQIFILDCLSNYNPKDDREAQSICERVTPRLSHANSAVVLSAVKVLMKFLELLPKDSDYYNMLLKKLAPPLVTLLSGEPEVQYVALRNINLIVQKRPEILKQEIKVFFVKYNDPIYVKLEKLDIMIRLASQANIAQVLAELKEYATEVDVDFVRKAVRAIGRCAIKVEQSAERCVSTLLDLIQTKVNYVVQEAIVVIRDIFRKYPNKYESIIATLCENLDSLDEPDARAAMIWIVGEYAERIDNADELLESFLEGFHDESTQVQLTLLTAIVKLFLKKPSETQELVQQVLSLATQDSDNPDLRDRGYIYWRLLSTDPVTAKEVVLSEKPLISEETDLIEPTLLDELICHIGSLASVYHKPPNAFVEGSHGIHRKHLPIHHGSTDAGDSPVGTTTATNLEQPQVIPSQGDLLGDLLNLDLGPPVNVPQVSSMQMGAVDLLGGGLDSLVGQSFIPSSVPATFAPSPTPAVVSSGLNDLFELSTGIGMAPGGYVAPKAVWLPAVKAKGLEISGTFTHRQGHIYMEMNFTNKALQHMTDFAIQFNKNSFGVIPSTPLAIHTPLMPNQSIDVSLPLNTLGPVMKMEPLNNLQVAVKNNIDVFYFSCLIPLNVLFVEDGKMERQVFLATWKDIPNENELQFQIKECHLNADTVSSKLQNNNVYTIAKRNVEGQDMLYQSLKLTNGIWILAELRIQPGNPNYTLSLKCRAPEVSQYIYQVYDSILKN
ATP-binding cassette sub-family B member 6 (Homo sapiens), sequence (Q9NP58 whole entry, looked up): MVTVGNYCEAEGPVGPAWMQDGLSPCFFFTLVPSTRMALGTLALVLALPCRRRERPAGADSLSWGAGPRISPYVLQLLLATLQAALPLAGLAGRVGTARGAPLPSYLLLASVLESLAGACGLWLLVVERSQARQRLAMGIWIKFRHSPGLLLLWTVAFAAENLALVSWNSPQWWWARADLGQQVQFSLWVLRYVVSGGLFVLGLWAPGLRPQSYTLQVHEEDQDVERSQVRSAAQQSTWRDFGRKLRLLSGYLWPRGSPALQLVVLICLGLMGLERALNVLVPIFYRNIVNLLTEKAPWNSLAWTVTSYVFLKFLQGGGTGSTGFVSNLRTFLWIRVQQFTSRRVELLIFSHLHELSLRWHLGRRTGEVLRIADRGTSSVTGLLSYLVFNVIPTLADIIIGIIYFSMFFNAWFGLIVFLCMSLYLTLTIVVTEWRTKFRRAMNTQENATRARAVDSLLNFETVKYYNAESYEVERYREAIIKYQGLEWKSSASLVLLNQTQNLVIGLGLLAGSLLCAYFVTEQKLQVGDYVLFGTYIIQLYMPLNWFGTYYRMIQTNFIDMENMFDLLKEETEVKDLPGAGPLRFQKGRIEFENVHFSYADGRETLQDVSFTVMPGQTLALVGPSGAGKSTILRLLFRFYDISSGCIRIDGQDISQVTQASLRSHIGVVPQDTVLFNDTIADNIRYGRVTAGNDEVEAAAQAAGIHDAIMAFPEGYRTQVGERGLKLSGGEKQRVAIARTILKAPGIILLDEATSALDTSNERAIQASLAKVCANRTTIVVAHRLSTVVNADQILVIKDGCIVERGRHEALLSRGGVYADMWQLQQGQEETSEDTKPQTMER
Integrin beta-1 (Homo sapiens) + Integrin alpha-4 (Homo sapiens), sequence (P05556 whole entry, looked up): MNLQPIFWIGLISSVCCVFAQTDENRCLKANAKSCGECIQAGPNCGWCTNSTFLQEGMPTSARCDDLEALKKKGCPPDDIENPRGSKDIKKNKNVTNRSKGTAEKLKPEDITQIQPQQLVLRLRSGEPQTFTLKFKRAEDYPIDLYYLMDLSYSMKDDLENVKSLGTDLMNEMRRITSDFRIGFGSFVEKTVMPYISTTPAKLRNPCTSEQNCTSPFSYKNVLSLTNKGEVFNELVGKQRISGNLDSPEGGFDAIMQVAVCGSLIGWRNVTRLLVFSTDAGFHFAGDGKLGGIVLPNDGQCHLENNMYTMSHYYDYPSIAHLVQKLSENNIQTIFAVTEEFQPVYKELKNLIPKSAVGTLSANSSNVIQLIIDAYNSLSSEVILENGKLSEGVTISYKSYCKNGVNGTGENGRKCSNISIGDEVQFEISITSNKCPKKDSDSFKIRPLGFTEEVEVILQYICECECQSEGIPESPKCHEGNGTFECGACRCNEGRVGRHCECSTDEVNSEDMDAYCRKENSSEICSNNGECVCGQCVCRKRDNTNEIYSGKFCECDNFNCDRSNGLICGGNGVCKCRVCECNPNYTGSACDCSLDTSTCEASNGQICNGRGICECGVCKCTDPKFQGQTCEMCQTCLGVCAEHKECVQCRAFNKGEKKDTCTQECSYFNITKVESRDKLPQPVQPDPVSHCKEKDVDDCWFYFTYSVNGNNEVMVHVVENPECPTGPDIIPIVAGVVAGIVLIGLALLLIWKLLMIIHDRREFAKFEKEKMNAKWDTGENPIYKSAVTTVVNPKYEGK
Integrin beta-1 (Homo sapiens) + Integrin alpha-4 (Homo sapiens), sequence (P13612 whole entry, looked up): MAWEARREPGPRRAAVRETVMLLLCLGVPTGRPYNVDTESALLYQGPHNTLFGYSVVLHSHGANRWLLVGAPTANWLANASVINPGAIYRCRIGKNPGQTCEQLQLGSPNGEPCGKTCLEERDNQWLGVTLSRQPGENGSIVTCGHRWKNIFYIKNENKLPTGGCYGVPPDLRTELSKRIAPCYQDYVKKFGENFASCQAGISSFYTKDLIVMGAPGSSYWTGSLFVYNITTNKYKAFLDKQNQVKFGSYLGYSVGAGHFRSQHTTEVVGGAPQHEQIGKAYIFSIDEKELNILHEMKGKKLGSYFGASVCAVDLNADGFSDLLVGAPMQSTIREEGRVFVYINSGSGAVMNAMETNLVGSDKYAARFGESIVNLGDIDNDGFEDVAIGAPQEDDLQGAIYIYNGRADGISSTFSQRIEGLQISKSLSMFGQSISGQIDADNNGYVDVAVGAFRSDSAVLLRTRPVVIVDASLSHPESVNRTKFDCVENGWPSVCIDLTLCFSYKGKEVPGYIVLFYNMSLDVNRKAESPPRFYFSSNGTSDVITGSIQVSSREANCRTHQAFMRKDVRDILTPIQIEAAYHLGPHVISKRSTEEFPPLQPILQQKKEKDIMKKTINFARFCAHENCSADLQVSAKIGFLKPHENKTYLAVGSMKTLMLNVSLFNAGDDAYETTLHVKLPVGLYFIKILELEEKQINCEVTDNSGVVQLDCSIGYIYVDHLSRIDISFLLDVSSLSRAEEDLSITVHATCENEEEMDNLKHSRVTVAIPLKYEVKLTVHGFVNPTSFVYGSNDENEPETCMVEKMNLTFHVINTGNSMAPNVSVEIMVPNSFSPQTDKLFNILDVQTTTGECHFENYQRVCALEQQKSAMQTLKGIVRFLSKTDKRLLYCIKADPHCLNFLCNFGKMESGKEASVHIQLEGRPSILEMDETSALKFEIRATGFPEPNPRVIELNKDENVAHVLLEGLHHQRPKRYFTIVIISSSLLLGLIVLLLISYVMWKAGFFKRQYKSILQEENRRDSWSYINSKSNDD

CC1=NN(C(=O)c2ccc(Br)cc2)C(O)(c2ccccc2)C1 (stereo not drawn)
inactive: percent of DMSO control GFP [1] 100% | GFP response vs DMSO [2] 96.6% | percent response of DMSO control [3] 102% | GFP response vs DMSO [4] 109% | GFP response, % of DMSO [5] 103% | vesicle binding response [6] 165% | inhibition [7] 13.7% | superoxide response (% of plate) [8] 86.9% | aptamer binding inhibition [9] 0% | response [10] 5.99% | inhibition [11] -5.19% | response [12] -3.1% | binding (% of control) [13] 96.8% | efflux inhibition (fraction of control) [14] 0.36 | inhibition [15] -9% | differentiation response [16] -4.57%
64.3%: double positive events [6]

COc1ccc(C(C)N2CC34C=CC(O3)C(C(=O)OCC(C)C)C4C2=O)cc1 (stereo not drawn)
inactive: percent of DMSO control GFP [1] 103% | GFP response vs DMSO [2] 107% | percent response of DMSO control [3] 96.6% | GFP response vs DMSO [4] 92% | GFP response, % of DMSO [5] 107% | vesicle binding response [6] 5650% | inhibition [7] -10.8% | superoxide response (% of plate) [8] 98.6% | aptamer binding inhibition [9] 1% | response [10] -2.15% | inhibition [11] -17.5% | response [12] 3.8% | binding (% of control) [13] 96.9% | efflux inhibition (fraction of control) [14] 0.02 | inhibition [15] -4% | differentiation response [16] -8.55%
63.5%: double positive events [6]

COc1ccc(-c2cc(=Nc3ccc(C)cc3)c3ccccc3o2)cc1
inactive: percent of DMSO control GFP [1] 97.3% | GFP response vs DMSO [2] 106% | percent response of DMSO control [3] 93.8% | GFP response vs DMSO [4] 132% | GFP response, % of DMSO [5] 104% | vesicle binding response [6] 195% | inhibition [7] 16.8% | superoxide response (% of plate) [8] 99.5% | aptamer binding inhibition [9] 0% | response [10] -21.4% | inhibition [11] -0.02% | response [12] 7.52% | binding (% of control) [13] 97.3% | efflux inhibition (fraction of control) [14] -0.04 | inhibition [15] 5% | differentiation response [16] -9.91%
60.2%: double positive events [6]

COc1ccc2[nH]c3c(c2c1)CCNC3C1CC=C(C)CC1 (stereo not drawn)
69%: double positive events [6]
inactive: percent of DMSO control GFP [1] 95.9% | GFP response vs DMSO [2] 128% | percent response of DMSO control [3] 104% | GFP response vs DMSO [4] 79.8% | GFP response, % of DMSO [5] 101% | vesicle binding response [6] 519% | inhibition [7] 7.43% | superoxide response (% of plate) [8] 111% | aptamer binding inhibition [9] -1% | response [10] 13.6% | inhibition [11] 2.43% | response [12] -0.18% | binding (% of control) [13] 113% | efflux inhibition (fraction of control) [14] 0.12 | inhibition [15] -1% | differentiation response [16] 0.82%

O=C(Cc1ccccc1[N+](=O)[O-])NCCCN1CCOCC1
inactive: percent of DMSO control GFP [1] 101% | GFP response vs DMSO [2] 101% | percent response of DMSO control [3] 96.4% | GFP response vs DMSO [4] 107% | GFP response, % of DMSO [5] 107% | vesicle binding response [6] 426% | inhibition [7] -4.52% | superoxide response (% of plate) [8] 113% | aptamer binding inhibition [9] 1% | response [10] -20% | inhibition [11] -4.04% | response [12] 0.45% | binding (% of control) [13] 99.9% | efflux inhibition (fraction of control) [14] 0 | inhibition [15] 2% | differentiation response [16] -5.97%
63.1%: double positive events [6]

CC1(C)O[C@@H]2C[C@H]3[C@@H]4C[C@H](F)C5=CC(=O)C=C[C@]5(C)[C@@]4(F)[C@@H](O)C[C@]3(C)[C@]2(C(=O)CO)O1
57.8%: double positive events [6]
inactive: percent of DMSO control GFP [1] 102% | GFP response vs DMSO [2] 102% | percent response of DMSO control [3] 105% | GFP response vs DMSO [4] 102% | GFP response, % of DMSO [5] 111% | vesicle binding response [6] 113% | inhibition [7] -5.11% | superoxide response (% of plate) [8] 103% | aptamer binding inhibition [9] 1% | response [10] 6.68% | inhibition [11] -10.8% | response [12] 0.85% | binding (% of control) [13] 104% | efflux inhibition (fraction of control) [14] -0.025 | inhibition [15] 19% | differentiation response [16] -8.96%

COc1ccc(N2C(=O)C3C(C2=O)C(C(=O)c2ccccc2)N2CCCC32)cc1 (stereo not drawn)
inactive: percent of DMSO control GFP [1] 98.6% | GFP response vs DMSO [2] 107% | percent response of DMSO control [3] 84.4% | GFP response vs DMSO [4] 122% | GFP response, % of DMSO [5] 95.7% | vesicle binding response [6] 241% | inhibition [7] -20.9% | superoxide response (% of plate) [8] 102% | aptamer binding inhibition [9] 5% | response [10] 37.4% | inhibition [11] 4.51% | response [12] -0.56% | binding (% of control) [13] 100% | efflux inhibition (fraction of control) [14] -0.24 | inhibition [15] -7% | differentiation response [16] 12%
61.2%: double positive events [6]

Cc1ccc2c(c1)C1OCCC1C1N2C(=O)C2C(C(=O)O)C3C=CC21O3 (stereo not drawn)
inactive: percent of DMSO control GFP [1] 104% | GFP response vs DMSO [2] 107% | percent response of DMSO control [3] 110% | GFP response vs DMSO [4] 106% | GFP response, % of DMSO [5] 107% | vesicle binding response [6] 207% | inhibition [7] 11% | superoxide response (% of plate) [8] 106% | aptamer binding inhibition [9] 11% | response [10] 0.35% | inhibition [11] 41.7% | response [12] 3.53% | binding (% of control) [13] 101% | efflux inhibition (fraction of control) [14] -0.32 | inhibition [15] 11% | differentiation response [16] -13.3%
62.2%: double positive events [6]

CCCCCCC(=O)N(O)C1CC(=O)N(Cc2ccccc2)C1=O (stereo not drawn)
59.7%: double positive events [6]
inactive: percent of DMSO control GFP [1] 106% | GFP response vs DMSO [2] 101% | percent response of DMSO control [3] 107% | GFP response vs DMSO [4] 94% | GFP response, % of DMSO [5] 101% | vesicle binding response [6] 191% | inhibition [7] -0.45% | superoxide response (% of plate) [8] 103% | aptamer binding inhibition [9] 1% | response [10] -3.98% | inhibition [11] 6.86% | response [12] 0.52% | binding (% of control) [13] 100% | efflux inhibition (fraction of control) [14] -0.01 | inhibition [15] 9% | differentiation response [16] -4.64%
